Among the data in ChEMBL document CHEMBL1961873, “Compounds: GSK PKIS; Assays: Nanosyn kinase panel” (2012) are inhibition values, retold here.

The target of test [1] is Sphingosine kinase 1 (Homo sapiens) (UniProt Q9NYA1). Particulars: at 1 µM.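 Also: mean SPHK1 inhibition value reported from the GSK PKIS kinase panel screen.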
Test [2] has as its target T1, Sphingosine kinase 2 (Homo sapiens) (UniProt Q9NRA0).
T1 sequence (whole entry): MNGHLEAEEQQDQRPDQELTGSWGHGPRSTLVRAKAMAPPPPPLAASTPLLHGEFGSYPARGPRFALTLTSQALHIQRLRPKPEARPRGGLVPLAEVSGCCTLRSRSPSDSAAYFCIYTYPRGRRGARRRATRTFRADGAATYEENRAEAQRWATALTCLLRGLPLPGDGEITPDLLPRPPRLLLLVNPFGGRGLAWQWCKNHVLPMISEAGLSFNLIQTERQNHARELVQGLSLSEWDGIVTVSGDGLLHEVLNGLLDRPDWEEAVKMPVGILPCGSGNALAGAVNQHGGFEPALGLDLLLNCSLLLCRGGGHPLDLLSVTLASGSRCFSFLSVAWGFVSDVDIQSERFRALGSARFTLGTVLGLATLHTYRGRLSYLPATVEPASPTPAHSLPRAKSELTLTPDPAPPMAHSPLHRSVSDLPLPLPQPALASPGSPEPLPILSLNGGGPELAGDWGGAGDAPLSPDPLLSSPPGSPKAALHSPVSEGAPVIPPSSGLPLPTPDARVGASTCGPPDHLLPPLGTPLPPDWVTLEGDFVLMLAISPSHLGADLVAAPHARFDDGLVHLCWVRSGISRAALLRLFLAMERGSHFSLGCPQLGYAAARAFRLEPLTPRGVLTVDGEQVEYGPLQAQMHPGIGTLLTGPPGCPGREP
The conditions noted are these: at 0.1 µM.

For test [3], the target named is T1, Sphingosine kinase 2 (Homo sapiens). Particulars: at 1 µM.
In test [4] the target is Casein kinase II subunit alpha (Homo sapiens) (UniProt P68400). Particulars: at 0.1 µM.
Chain of Casein kinase II subunit alpha (Homo sapiens) (P68400 whole entry, looked up): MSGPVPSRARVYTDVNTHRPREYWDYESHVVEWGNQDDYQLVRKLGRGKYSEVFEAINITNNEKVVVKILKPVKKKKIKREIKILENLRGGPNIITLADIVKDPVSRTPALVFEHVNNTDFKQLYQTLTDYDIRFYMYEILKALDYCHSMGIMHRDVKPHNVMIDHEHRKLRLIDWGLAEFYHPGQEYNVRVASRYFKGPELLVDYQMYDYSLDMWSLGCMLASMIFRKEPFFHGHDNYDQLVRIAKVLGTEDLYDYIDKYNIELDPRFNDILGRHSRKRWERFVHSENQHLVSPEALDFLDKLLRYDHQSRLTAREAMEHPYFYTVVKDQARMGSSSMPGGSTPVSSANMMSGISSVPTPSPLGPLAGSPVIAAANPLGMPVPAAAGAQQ
For test [5] the target is unchanged. Particulars: at 1 µM.
The target of test [6] is T2, Inhibitor of nuclear factor kappa-B kinase subunit alpha (Homo sapiens) (UniProt O15111).
T2 sequence (whole entry): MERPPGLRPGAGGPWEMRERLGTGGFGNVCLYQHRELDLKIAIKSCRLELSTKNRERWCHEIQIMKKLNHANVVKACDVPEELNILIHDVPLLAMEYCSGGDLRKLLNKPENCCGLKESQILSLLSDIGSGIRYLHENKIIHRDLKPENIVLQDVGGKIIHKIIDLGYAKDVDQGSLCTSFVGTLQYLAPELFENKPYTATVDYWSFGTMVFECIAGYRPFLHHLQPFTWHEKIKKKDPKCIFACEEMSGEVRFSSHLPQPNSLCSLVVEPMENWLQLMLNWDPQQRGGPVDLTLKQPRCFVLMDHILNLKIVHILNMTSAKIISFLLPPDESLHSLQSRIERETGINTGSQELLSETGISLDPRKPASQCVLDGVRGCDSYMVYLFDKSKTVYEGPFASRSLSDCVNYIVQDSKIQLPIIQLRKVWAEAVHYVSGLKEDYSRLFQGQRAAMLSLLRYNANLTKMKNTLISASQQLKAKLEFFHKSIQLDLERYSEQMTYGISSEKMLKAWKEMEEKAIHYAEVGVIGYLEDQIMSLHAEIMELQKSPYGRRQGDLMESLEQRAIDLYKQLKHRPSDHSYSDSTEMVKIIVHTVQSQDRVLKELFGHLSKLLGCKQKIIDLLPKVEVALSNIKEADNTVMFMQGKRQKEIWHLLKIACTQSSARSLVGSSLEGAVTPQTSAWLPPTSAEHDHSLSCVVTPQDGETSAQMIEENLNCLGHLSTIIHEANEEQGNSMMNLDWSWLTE
The conditions noted are these: at 0.1 µM.

The target of test [7] is T2, Inhibitor of nuclear factor kappa-B kinase subunit alpha (Homo sapiens). The conditions noted are these: at 1 µM.
Test [8] has as its target T3, Inhibitor of nuclear factor kappa-B kinase subunit beta (Homo sapiens) (UniProt O14920).
T3 sequence (whole entry): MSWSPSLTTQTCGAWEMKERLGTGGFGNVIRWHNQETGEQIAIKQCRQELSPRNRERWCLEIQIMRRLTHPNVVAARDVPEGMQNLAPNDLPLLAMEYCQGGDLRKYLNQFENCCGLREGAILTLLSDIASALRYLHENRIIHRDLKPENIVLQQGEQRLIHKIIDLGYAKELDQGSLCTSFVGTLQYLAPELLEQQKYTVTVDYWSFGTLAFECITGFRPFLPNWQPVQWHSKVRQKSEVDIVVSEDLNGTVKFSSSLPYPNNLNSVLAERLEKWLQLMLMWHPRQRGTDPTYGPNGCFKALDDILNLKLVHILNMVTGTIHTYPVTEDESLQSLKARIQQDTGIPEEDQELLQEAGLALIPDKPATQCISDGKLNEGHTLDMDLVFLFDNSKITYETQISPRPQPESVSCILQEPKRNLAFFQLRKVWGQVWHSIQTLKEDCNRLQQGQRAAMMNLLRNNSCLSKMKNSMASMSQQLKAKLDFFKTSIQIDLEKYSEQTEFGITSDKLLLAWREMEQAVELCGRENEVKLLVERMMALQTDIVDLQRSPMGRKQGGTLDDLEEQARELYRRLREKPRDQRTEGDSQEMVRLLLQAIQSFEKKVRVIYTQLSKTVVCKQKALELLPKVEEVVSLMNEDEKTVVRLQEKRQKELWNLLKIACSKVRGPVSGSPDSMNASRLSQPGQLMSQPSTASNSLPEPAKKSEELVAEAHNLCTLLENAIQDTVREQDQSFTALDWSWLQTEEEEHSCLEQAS
The conditions noted are these: at 0.1 µM.

The target in test [9] is T3, Inhibitor of nuclear factor kappa-B kinase subunit beta (Homo sapiens). Particulars: at 1 µM.
Test [10] deals with T4, Inhibitor of nuclear factor kappa-B kinase subunit epsilon (Homo sapiens) (UniProt Q14164).
T4 sequence (whole entry): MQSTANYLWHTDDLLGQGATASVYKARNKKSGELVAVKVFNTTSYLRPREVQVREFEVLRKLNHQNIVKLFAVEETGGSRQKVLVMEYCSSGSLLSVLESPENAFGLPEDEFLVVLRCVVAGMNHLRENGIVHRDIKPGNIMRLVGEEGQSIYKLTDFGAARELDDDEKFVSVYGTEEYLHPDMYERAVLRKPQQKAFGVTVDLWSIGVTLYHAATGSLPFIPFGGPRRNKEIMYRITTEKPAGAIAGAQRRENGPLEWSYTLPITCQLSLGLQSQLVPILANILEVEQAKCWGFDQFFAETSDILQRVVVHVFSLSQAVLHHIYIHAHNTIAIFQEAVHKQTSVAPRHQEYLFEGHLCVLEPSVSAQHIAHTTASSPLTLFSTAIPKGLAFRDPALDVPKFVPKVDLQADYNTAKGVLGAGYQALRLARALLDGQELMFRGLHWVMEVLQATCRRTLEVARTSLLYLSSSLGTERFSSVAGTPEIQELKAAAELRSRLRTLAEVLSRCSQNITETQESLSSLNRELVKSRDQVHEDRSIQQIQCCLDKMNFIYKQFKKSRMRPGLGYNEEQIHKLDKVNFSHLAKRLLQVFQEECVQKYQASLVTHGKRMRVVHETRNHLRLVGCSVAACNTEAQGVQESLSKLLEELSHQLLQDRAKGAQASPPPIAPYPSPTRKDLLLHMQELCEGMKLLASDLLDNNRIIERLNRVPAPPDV
Particulars: at 0.1 µM.

Test [11] addresses T4, Inhibitor of nuclear factor kappa-B kinase subunit epsilon (Homo sapiens). Particulars: at 1 µM.
The target in test [12] is T5, Serine/threonine-protein kinase Nek1 (Homo sapiens) (UniProt Q96PY6).
T5 sequence (whole entry): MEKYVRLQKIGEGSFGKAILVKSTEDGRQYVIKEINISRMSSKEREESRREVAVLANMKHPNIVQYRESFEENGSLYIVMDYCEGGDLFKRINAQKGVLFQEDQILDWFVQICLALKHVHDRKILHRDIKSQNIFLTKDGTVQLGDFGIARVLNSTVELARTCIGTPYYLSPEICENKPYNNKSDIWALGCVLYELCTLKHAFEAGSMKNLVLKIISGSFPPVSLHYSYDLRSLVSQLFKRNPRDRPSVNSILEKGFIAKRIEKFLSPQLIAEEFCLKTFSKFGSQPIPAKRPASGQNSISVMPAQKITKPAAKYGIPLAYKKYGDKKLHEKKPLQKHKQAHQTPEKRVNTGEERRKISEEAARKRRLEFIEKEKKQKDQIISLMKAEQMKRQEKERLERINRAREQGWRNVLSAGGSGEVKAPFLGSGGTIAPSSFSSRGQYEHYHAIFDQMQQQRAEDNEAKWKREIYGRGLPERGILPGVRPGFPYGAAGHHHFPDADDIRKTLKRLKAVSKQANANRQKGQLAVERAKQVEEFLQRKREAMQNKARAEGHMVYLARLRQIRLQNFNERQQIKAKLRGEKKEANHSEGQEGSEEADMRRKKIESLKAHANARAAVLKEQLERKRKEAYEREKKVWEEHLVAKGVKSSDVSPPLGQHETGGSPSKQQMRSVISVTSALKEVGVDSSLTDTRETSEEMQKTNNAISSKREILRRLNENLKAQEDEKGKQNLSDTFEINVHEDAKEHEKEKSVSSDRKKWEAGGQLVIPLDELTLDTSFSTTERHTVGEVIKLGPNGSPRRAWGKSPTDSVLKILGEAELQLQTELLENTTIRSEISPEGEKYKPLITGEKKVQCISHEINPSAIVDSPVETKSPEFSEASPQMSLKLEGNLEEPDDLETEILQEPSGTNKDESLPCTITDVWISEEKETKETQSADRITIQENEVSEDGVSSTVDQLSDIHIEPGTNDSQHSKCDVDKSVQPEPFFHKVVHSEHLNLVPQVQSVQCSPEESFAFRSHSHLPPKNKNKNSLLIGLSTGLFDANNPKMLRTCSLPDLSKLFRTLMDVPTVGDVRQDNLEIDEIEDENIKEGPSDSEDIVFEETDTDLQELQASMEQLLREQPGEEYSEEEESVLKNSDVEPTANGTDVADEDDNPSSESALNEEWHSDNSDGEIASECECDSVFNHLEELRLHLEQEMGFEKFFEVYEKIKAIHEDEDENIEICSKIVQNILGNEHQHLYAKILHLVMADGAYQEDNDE
Particulars: at 0.1 µM.

Test [13] deals with T5, Serine/threonine-protein kinase Nek1 (Homo sapiens). The conditions noted are these: at 1 µM.
Test [14] deals with T6, Serine/threonine-protein kinase Nek2 (Homo sapiens) (UniProt P51955).
T6 sequence (whole entry): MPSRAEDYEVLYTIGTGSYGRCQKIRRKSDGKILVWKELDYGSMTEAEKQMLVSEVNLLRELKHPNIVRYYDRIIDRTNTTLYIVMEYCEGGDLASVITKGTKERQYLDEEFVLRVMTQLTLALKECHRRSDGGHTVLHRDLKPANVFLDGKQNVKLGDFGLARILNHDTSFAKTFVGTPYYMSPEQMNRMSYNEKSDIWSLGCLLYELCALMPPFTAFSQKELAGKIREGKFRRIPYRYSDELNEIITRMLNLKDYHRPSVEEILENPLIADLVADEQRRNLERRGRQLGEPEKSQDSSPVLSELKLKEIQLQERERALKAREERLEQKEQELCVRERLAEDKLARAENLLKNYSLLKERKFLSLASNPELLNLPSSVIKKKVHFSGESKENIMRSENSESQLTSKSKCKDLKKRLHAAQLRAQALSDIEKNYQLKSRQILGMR
Particulars: at 0.1 µM.

In test [15] the target is T6, Serine/threonine-protein kinase Nek2 (Homo sapiens). The conditions noted are these: at 1 µM.
For test [16], the target named is Serine/threonine-protein kinase Nek6 (Homo sapiens) (UniProt Q9HC98). The conditions noted are these: at 0.1 µM.
Chain of Serine/threonine-protein kinase Nek6 (Homo sapiens) (Q9HC98 whole entry): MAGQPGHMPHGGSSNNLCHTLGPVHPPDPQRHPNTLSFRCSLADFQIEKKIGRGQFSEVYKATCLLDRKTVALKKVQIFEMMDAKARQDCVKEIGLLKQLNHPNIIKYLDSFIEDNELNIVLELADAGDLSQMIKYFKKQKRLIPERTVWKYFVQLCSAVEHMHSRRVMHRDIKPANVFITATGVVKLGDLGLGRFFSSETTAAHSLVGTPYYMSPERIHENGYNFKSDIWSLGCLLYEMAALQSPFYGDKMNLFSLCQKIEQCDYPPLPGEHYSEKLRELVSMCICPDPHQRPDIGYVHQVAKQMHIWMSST
For test [17] the target is unchanged. The conditions noted are these: at 1 µM.
Test [18] concerns the target Serine/threonine-protein kinase Nek7 (Homo sapiens) (UniProt Q8TDX7). Particulars: at 0.1 µM.
For test [19] the target is unchanged. Particulars: at 1 µM.
Test [20] has as its target T7, Serine/threonine-protein kinase Nek9 (Homo sapiens) (UniProt Q8TD19).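 Also: reported value is the mean percent inhibition of NEK9.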
T7 sequence (whole entry): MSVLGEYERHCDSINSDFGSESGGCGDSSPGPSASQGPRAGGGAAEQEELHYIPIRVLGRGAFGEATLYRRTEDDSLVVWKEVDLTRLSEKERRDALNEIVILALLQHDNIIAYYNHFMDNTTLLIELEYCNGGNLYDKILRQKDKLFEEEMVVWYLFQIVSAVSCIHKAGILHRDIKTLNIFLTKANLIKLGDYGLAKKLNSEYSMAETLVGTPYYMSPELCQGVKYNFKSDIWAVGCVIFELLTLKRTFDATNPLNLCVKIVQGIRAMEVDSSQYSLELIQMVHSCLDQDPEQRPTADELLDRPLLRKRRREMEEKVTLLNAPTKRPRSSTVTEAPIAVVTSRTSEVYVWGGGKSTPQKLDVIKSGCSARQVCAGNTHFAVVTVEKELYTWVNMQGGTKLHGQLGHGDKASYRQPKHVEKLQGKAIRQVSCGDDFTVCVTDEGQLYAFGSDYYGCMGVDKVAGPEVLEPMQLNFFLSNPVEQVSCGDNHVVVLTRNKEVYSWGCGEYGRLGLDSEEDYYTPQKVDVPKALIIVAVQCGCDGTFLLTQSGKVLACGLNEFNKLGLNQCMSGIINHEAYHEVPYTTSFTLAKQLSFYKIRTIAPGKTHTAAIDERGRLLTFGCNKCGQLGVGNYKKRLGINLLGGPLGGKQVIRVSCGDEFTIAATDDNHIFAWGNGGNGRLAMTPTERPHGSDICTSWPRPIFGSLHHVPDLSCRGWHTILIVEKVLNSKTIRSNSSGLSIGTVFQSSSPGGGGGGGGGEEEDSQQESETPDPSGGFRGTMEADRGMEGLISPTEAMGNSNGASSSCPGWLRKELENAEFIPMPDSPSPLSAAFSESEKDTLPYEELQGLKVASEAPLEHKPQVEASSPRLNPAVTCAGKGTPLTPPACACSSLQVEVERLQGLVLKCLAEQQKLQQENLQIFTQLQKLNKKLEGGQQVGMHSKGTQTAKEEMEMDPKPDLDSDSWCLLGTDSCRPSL
The conditions noted are these: at 0.1 µM.

Chain of Serine/threonine-protein kinase Nek7 (Homo sapiens) (Q8TDX7 whole entry, looked up): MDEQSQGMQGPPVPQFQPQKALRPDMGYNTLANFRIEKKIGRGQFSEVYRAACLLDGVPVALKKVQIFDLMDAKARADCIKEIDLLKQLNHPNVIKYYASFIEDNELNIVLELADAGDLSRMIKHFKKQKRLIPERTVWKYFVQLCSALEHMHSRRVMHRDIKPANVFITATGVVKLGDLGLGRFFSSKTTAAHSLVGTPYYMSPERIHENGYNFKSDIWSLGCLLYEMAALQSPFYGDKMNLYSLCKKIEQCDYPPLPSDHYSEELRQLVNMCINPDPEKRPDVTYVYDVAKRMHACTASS
Chain of Sphingosine kinase 1 (Homo sapiens) (Q9NYA1 whole entry): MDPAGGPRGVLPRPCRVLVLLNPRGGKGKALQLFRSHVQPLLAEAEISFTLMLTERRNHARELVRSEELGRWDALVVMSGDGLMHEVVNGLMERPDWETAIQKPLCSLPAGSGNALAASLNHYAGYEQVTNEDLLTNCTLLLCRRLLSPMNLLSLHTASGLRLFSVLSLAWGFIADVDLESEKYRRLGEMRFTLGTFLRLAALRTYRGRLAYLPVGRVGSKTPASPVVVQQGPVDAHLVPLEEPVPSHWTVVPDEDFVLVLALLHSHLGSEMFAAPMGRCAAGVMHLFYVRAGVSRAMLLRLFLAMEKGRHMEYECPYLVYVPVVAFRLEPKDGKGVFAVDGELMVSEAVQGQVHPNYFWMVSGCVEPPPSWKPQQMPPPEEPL

Regarding `c1ccc(COc2ccc(Nc3ncnc4ccc(-c5ccco5)cc34)cc2)cc1`, the inhibition in test [1] was 0.95%; in [2], -2.53%; in test [3] it was 1.35%; in test [4], 1.23%; in test [5] it was 4.42%; in test [6], -5.49%. Moreover, the inhibition is 0.49% in test [7]; 1.07% in test [8]; 0.01% in test [9]; 4.51% in [10]; 3.49% in [11]; 0.6% in [12]. For the same compound, the inhibition is 1.07% in [13]; 1.15% in test [14]; 0.92% in [15]; -0.18% in test [16]; -0.36% in test [17]; -0.99% in test [18]. The inhibition in [19] is 1.84%; in test [20], 1.17%.

As usually defined, the inhibition is the change of the read-out against control, counted positive when it falls.
